# “And” between values parts separate entries of the source, which are not always exact repeats. Equal entries are not always repeated. The source made the active and inactive calls.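 Rule for the calls, unless noted: active = thallium flux through the channel raised or lowered by more than 3 SD from vehicle-only wells, actives on both sides; inactive = the rest.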
# How the values were obtained:
# [1] = Wnt pathway potentiators raising nuclear beta-catenin – imaging, WNT3A-conditioned medium, mouse C2C12, NPC library, primary screen (AID 1117326; in the data active = nuclear beta-catenin stimulation mostly above about 4.2%, no sharp cut-off; inactive = mostly below about 10%); conditions: stronger effect = higher value
# [2] = stimulators of insulin release from INS-1E, primary screen, cell-based, 5 mM glucose, NPC library (AID 1117329;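 active = compound raises insulin release from rat beta cells at 5 mM glucose, no numeric limit stated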); conditions: rat INS-1E insulin secretion, at 10 µM, stronger effect = higher value
# [3] = growth inhibition of GSK3B-pretreated HCT116 cells – cell-based, CellTiter-Glo, 0.2 to 20 µM (AID 1117336;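 active = compounds lowering colon cancer cell viability after pretreatment blocking the GSK3B kinase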); conditions: HCT116 viability after GSK3B inhibitor, at 20 µM, stronger effect = higher value
# [4] = inhibition of endothelial tube formation, primary screen, imaging, VEGF stimulated, CD31 staining, tube area, NPC library (AID 1117340;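 active = compound that reduces growth-factor-driven endothelial tube area in a mixed cell culture, no cutoff stated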); conditions: VEGF-stimulated ADSC/ECFC co-culture, at 10 µM, stronger effect = higher value
# [5] = GLP1 release stimulators, primary, NCI-H716, NPC library (AID 1117341;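 active = compound raises GLP1 secretion from the human gut endocrine cells, with no numeric limit stated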); conditions: NCI-H716 cells, at 10 µM, stronger effect = higher value
# [6] = HCT116 colon cancer cell growth inhibition, primary screen, CellTiter-Glo luminescence, NPC library (AID 1117342;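 active = compounds that lower survival of HCT116 colon cancer cells in the luminescence readout, no numeric limit stated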); conditions: at 20 µM (top of the series)
# [7] = reduced SW480 viability measured with CellTiter-Glo, NPC library, primary (AID 1117343;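 active = compounds that lower viability of the colon cancer cells in the luminescence readout, with no numeric limit stated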); conditions: CellTiter-Glo luminescence; at 20 µM (top of the series)
# [8] = NPC library primary testing for decreased DLD-1 cell viability via CellTiter-Glo (AID 1117346;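 active = compounds that lower survival of DLD-1 colon cancer cells in the luminescence readout, no cutoff given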); conditions: DLD-1 viability, CellTiter-Glo luminescence; at 20 µM (top of the series)
# [9] = molecular target: 6-phosphogluconate dehydrogenase, decarboxylating (Homo sapiens) (UniProt P52209); assay: inhibition of human phosphogluconate dehydrogenase – biochemical, recombinant enzyme, NADPH absorbance, primary screen (AID 1159550;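 active = at least 20% inhibition of 6-phosphogluconate dehydrogenase activity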); conditions: recombinant 6PGD, NADPH absorbance 341 nm; at 10 µM; stronger effect = higher value
# Sequence of 6-phosphogluconate dehydrogenase, decarboxylating (Homo sapiens) (P52209 whole entry, looked up): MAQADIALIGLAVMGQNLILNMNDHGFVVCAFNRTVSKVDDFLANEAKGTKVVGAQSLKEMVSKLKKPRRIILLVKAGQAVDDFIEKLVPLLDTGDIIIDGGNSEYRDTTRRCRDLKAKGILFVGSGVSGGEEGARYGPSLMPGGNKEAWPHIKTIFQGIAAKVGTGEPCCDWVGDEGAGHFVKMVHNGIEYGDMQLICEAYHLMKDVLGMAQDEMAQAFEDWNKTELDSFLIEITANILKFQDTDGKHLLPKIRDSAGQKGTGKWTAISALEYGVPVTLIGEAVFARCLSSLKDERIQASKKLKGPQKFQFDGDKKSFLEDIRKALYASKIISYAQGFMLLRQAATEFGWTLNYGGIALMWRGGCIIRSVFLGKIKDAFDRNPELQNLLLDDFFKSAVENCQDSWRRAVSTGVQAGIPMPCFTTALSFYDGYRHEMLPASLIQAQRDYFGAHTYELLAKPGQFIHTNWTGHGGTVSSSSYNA
# [10] = EMT-state selective cytotoxicity in co-culture – imaging, PC-3E GFP, TEM4-18 mCherry, primary screen (AID 1345086;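 active = compounds killing one labelled cell type while sparing the other, by normalised counts and ratio limits, not self-fluorescent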;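 for all read-outs here: cells exposed to compound for 72 h before imaging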;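 for red/green cell ratio (normalised): normalised mesenchymal count divided by normalised epithelial count so high means epithelial killing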); conditions: PC-3E GFP / TEM4-18 mCherry co-culture, imaging cell counts, at 1 µM; for red/green cell ratio (normalised): actives lie on both sides, counts scaled to control wells, 1 = unselective
# [11] = MELAS cybrid and Rieske KO viability enhancers – cell-based, MELAS cybrids, Rieske KO mouse fibroblasts, CellTiter-Glo, primary screen (AID 1508586;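 active = mean z-score across replicates of 1.96 or higher in either the MELAS or the Rieske mutant cell line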;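 note: z relative to plate mean and SD of compound and empty wells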); conditions: low glucose
# [12] = molecular target: NAD(+) hydrolase SARM1 (Homo sapiens) (UniProt Q6SZW1); assay: blocking NAD cleavage by SARM1 SAM-TIR – cell lysate, NAD-Glo luminescence (AID 1508614;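 active = compound whose remaining NAD level is above about 45 nM, limit read from the data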;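 note: higher remaining NAD means stronger inhibition of SARM1 NADase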); conditions: SAM-TIR HEK293T lysate NADase, at 1 µM, stronger effect = higher value
# Sequence of NAD(+) hydrolase SARM1 (Homo sapiens) (Q6SZW1 whole entry, looked up, the tested form may be a part): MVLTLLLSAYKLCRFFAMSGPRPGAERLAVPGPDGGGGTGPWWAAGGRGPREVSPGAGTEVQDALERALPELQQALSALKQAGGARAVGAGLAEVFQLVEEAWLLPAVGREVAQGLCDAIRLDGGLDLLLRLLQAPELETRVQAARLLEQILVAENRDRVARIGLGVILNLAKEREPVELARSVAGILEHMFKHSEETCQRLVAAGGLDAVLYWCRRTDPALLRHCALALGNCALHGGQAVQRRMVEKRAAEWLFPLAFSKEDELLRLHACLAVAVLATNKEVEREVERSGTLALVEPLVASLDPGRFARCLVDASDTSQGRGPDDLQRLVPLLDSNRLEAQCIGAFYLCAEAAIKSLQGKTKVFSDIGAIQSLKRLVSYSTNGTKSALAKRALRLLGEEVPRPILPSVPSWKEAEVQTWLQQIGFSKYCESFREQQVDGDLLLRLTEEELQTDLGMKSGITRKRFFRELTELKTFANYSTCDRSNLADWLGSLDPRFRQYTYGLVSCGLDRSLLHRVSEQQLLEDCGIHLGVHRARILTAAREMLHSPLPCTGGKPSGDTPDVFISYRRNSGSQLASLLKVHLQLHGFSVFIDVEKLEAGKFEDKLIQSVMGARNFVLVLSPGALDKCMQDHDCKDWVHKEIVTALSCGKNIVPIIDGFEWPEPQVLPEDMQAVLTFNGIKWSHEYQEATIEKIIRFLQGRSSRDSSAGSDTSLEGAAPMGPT
# [13] = molecular target: Mitogen-activated protein kinase 7 (Homo sapiens) (UniProt Q13164); assay: Gal4-ERK5 driven luciferase induction – cell-based, HTS, primary screen (AID 1508626;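 active = luciferase signal above three times the same-plate solvent-only control wells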;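 note: luciferase driven by Gal4-ERK5 fusion binding five Gal4 sites before minimal TATA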); conditions: HeLa Gal4-ERK5 transactivation, 18 h, at 5 µM, stronger effect = higher value
# Sequence of Mitogen-activated protein kinase 7 (Homo sapiens) (Q13164 whole entry, looked up, the tested form may be a part): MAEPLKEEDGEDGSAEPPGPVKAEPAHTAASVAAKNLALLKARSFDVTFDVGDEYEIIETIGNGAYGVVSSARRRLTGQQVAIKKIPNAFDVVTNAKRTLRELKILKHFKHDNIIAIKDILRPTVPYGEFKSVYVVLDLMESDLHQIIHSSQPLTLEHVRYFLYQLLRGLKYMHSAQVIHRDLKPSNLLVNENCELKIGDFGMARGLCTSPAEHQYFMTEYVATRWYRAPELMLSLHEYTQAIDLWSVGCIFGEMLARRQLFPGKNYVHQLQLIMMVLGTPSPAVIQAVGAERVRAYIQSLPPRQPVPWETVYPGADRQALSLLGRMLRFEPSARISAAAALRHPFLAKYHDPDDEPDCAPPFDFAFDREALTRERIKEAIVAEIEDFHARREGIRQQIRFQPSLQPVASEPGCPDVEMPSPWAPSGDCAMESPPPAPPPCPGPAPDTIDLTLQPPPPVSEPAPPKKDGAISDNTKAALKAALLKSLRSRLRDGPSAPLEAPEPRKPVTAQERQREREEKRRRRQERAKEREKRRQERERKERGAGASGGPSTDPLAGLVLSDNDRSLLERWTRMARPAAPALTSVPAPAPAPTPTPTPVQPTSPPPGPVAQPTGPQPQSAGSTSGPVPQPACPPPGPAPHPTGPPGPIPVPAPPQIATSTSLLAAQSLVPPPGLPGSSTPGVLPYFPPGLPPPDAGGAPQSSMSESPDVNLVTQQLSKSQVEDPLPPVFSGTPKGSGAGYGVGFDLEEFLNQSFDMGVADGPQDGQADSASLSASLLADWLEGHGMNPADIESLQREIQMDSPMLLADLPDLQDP
# F380Y = assay: BK channel mutant inhibitors and activators – cell-based, U2OS BacMam, thallium flux, beta subunits, selectivity assay, profiling panel (AID 1259406); conditions: U2OS BacMam BK variants, at 30 µM;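 note: initial slope of Thallos dye fluorescence rise after thallium is added; log ratio against the mean of 0.3% DMSO vehicle wells on the same plate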
# F380Y/beta2Delta = assay: as above; conditions: U2OS BacMam BK variants, at 30 µM
# [14] = molecular target: Calcium-activated potassium channel subunit alpha-1 (Homo sapiens) + Leucine-rich repeat-containing protein 26 (Homo sapiens) (UniProt Q12791+Q2I0M4); assay: as above; conditions: U2OS BacMam BK variants, F380Y/Slo1WT/gamma1, at 30 µM
# Sequence of Calcium-activated potassium channel subunit alpha-1 (Homo sapiens) + Leucine-rich repeat-containing protein 26 (Homo sapiens) (Q2I0M4 whole entry, looked up, one chain of several): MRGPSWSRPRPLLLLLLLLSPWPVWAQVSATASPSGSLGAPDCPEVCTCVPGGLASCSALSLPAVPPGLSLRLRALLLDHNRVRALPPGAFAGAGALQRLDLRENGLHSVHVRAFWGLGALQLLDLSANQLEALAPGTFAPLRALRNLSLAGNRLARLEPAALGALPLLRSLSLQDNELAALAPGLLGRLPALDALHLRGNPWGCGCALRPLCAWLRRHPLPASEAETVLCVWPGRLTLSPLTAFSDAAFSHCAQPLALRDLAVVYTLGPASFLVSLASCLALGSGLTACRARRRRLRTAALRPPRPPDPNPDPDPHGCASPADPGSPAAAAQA
# R275C = assay: as above; conditions: U2OS BacMam BK variants, at 30 µM
# R275C/beta1 = assay: as above; conditions: U2OS BacMam BK variants, at 30 µM
# R275C/beta2Delta = assay: as above; conditions: U2OS BacMam BK variants, at 30 µM
# [15] = measured here: epithelial PC-3E GFP cell survival
# [16] = measured here: mesenchymal TEM4-18 mCherry cell survival
# [17] = MELAS cybrid survival, CellTiter-Glo 48 h, stronger effect = higher value
# [18] = Rieske KO mouse fibroblast survival, CellTiter-Glo 72 h
compound,measurement,setting,value
Cc1ccc(S(=O)(=O)NC(=O)NN2CCCCCC2)cc1,nuclear beta-catenin stimulation,[1]; at 10 µM,0.5% (inactive)
same,nuclear beta-catenin stimulation,"[1]; stimulation, at 2 µM",-0.9%
same,insulin secretion stimulation,[2],60.9% (active)
same,viability decrease,[3],-7% (inactive)
same,tube area decrease,[4],-13.2% (inactive)
same,GLP1 secretion stimulation,[5],1.4% (inactive)
same,inhibition of viability,[6],-14.9% (inactive)
same,viability decrease (inhibition),[7],-1.7% (inactive)
same,viability decrease (inhibition),[8],4.8% (inactive)
same,inhibition,[9],16.2% (inactive)
same,red/green cell ratio (normalised),[10],1.04 (inactive)
same,normalised cell number,[10]; [15],1.09
same,normalised cell number,[10]; [16],1.13
same,z-score,[11]; [17],-0.943 (inactive) and -0.476 (inactive)
same,z-score,[11]; [18],-0.174 and -0.295
same,remaining NAD,[12],10 nM (inactive)
same,luciferase signal,[13],144 AU (inactive)
same,log fold change Tl+ flux,F380Y,-0.0421 (inactive)
same,log fold change Tl+ flux,F380Y/beta2Delta,-0.0238 (inactive)
same,log fold change Tl+ flux,[14],0.0367 (inactive)
same,log fold change Tl+ flux,R275C,-0.0622 (inactive)
same,log fold change Tl+ flux,R275C/beta1,-0.00502 (inactive)
same,log fold change Tl+ flux,R275C/beta2Delta,-0.0116 (inactive)
Nc1nc(N)c2nc(-c3ccccc3)c(N)nc2n1,nuclear beta-catenin stimulation,[1]; at 10 µM,17.3% (inactive)
same,nuclear beta-catenin stimulation,"[1]; stimulation, at 2 µM",4.7%
same,insulin secretion stimulation,[2],-0.7% (inactive)
same,viability decrease,[3],91.2% (active)
same,tube area decrease,[4],10.4% (inactive)
same,GLP1 secretion stimulation,[5],2.6% (inactive)
same,inhibition of viability,[6],83% (active)
same,viability decrease (inhibition),[7],75.8% (active)
same,viability decrease (inhibition),[8],0.75% (inactive)
same,inhibition,[9],13.3% (inactive)
same,red/green cell ratio (normalised),[10],1.25 (inactive)
same,normalised cell number,[10]; [15],1
same,normalised cell number,[10]; [16],1.25
same,z-score,[11]; [17],-0.205 (inactive) and 1.1 (inactive)
same,z-score,[11]; [18],-0.161 and 0.254
same,remaining NAD,[12],10 nM (inactive)
same,luciferase signal,[13],48 AU (inactive)
same,log fold change Tl+ flux,F380Y,0.00573 (inactive)
same,log fold change Tl+ flux,F380Y/beta2Delta,0.0397 (inactive)
same,log fold change Tl+ flux,[14],0.00721 (inactive)
same,log fold change Tl+ flux,R275C,-0.00764 (inactive)
same,log fold change Tl+ flux,R275C/beta1,-0.0258 (inactive)
same,log fold change Tl+ flux,R275C/beta2Delta,-0.000652 (inactive)
CCCNC(=O)NS(=O)(=O)c1ccc(Cl)cc1,nuclear beta-catenin stimulation,[1]; at 10 µM,4.6% (inactive)
same,nuclear beta-catenin stimulation,"[1]; stimulation, at 2 µM",8.3%
same,insulin secretion stimulation,[2],1.5% (inactive)
same,viability decrease,[3],4.6% (inactive)
same,tube area decrease,[4],-1.2% (inactive)
same,GLP1 secretion stimulation,[5],6.4% (inactive)
same,inhibition of viability,[6],2.7% (inactive)
same,viability decrease (inhibition),[7],-4.3% (inactive)
same,viability decrease (inhibition),[8],-8.8% (inactive)
same,inhibition,[9],14.6% (inactive)
same,red/green cell ratio (normalised),[10],1.2 (inactive)
same,normalised cell number,[10]; [15],1.08
same,normalised cell number,[10]; [16],1.29
same,z-score,[11]; [17],-0.244 (inactive) and -0.535 (inactive)
same,z-score,[11]; [18],-0.188 and -0.232
same,remaining NAD,[12],10 nM (inactive)
same,luciferase signal,[13],276 AU (active)
same,log fold change Tl+ flux,F380Y,-0.0312 (inactive)
same,log fold change Tl+ flux,F380Y/beta2Delta,-0.00553 (inactive)
same,log fold change Tl+ flux,[14],-0.0083 (inactive)
same,log fold change Tl+ flux,R275C,0.0359 (inactive)
same,log fold change Tl+ flux,R275C/beta1,0.0476 (inactive)
same,log fold change Tl+ flux,R275C/beta2Delta,0.0638 (inactive)
C[C@H](CS)C(=O)N1CCC[C@H]1C(=O)O,nuclear beta-catenin stimulation,[1]; at 10 µM,0.8% (inactive)
same,nuclear beta-catenin stimulation,"[1]; stimulation, at 2 µM",0.9%
same,insulin secretion stimulation,[2],-2.3% (inactive)
same,viability decrease,[3],-11.6% (inactive)
same,tube area decrease,[4],12.5% (inactive)
same,GLP1 secretion stimulation,[5],2.3% (inactive)
same,inhibition of viability,[6],-2.6% (inactive)
same,viability decrease (inhibition),[7],27.6% (inactive)
same,viability decrease (inhibition),[8],-2.15% (inactive)
same,inhibition,[9],-3.72% (inactive)
same,red/green cell ratio (normalised),[10],1.1 (inactive)
same,normalised cell number,[10]; [15],1.01
same,normalised cell number,[10]; [16],1.1
same,z-score,[11]; [17],-0.272 (inactive) and -0.072 (inactive)
same,z-score,[11]; [18],-0.06 and -1.18
same,remaining NAD,[12],10 nM (inactive)
same,luciferase signal,[13],52 AU (inactive)
same,log fold change Tl+ flux,F380Y,-0.0244 (inactive)
same,log fold change Tl+ flux,F380Y/beta2Delta,0.00669 (inactive)
same,log fold change Tl+ flux,[14],0.0254 (inactive)
same,log fold change Tl+ flux,R275C,0.0445 (inactive)
same,log fold change Tl+ flux,R275C/beta1,-0.0207 (inactive)
same,log fold change Tl+ flux,R275C/beta2Delta,0.0269 (inactive)

# — PubChem BioAssay
